Experimental data as given in PubChem BioAssay AID1159580 (chemical genetic matrix, 2015).
Several values for one entry are separate records, joined by “and”; a condition that tells them apart may be missing. Equal values may be shown once. The campaign covered roughly 5,500 compounds. About 2,000 (36%) were called active. Roughly 18% stayed inconclusive and do not appear here. Rule as the data show it: active = normalized growth mostly below about 0.91 (no sharp cut-off); inconclusive = no clear call, values can overlap the other calls; inactive = mostly above about 0.92. Some of the results follow.

Experiment: chemical genetic growth profiling, strain panel (AID 1159580);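 also: tested at 20 µM; growth read once vehicle control cultures reached saturation at 30 °C; 1 = growth at the plate median or of vehicle wells; lower values mean less growth of the strain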
Conditions: growth OD

Measured: normalized growth

CC(C)C1=CC2=CCC3[C@](C)(CCC[C@]3(C)C(=O)O)C2CC1 (stereo not given in full)
inactive: S. cerevisiae deletion strains, locus YAL013W, strain DEP1, stronger effect = lower value 0.957 | S. cerevisiae deletion strains, locus YBR021W, strain FUR4, stronger effect = lower value 1.03 | S. cerevisiae deletion strains, locus YBR229C, strain ROT2, stronger effect = lower value 0.935 | S. cerevisiae deletion strains, locus YCL029C, strain bik1, stronger effect = lower value 0.995 | S. cerevisiae deletion strains, locus YDL035C, strain GPR1, stronger effect = lower value 0.918 | S. cerevisiae deletion strains, locus YDL074C, strain BRE1, stronger effect = lower value 0.923 | S. cerevisiae deletion strains, locus YDL101C, strain DUN1, stronger effect = lower value 0.946 | S. cerevisiae deletion strains, locus YDL134C, strain PPH21, stronger effect = lower value 0.935 | S. cerevisiae deletion strains, locus YDL185W, strain tfp1, stronger effect = lower value 0.975 | S. cerevisiae deletion strains, locus YDL192W, strain arf1, stronger effect = lower value 0.939 | S. cerevisiae deletion strains, locus YDR101C, strain arx1, stronger effect = lower value 1.05 | S. cerevisiae deletion strains, locus YDR150W, strain NUM1, stronger effect = lower value 0.981 | S. cerevisiae deletion strains, locus YDR318W, strain mcm21, stronger effect = lower value 0.925 | S. cerevisiae deletion strains, locus YDR388W, stronger effect = lower value 0.981 | S. cerevisiae deletion strains, locus YDR502C, strain sam2, stronger effect = lower value 0.952 | S. cerevisiae deletion strains, locus YEL061C, strain CIN8, stronger effect = lower value 0.97 | S. cerevisiae deletion strains, locus YER110C, stronger effect = lower value 0.99 | S. cerevisiae deletion strains, locus YER155C, strain BEM2, stronger effect = lower value 1.02 | S. cerevisiae deletion strains, locus YER167W, strain BCK2, stronger effect = lower value 0.994 | S. cerevisiae deletion strains, locus YGL078C, strain dbp3, stronger effect = lower value 0.978 | S. cerevisiae deletion strains, locus YGL086W, strain mad1, stronger effect = lower value 1.02 | S. cerevisiae deletion strains, locus YGL248W, strain PDE1, stronger effect = lower value 0.928 | S. cerevisiae deletion strains, locus YGR135W, strain pre9, stronger effect = lower value 0.94 | S. cerevisiae deletion strains, locus YGR252W, strain gcn5, stronger effect = lower value 0.986 | S. cerevisiae deletion strains, locus YHR079C, strain IRE1 (second series), stronger effect = lower value 0.974 | S. cerevisiae deletion strains, locus YHR094C, strain hxt1, stronger effect = lower value 0.976 | S. cerevisiae deletion strains, locus YHR129C, strain ARP1, stronger effect = lower value 0.967 | S. cerevisiae deletion strains, locus YHR200W, strain rpn10, stronger effect = lower value 0.995 | S. cerevisiae deletion strains, locus YIL066C, strain RNR3, stronger effect = lower value 0.937 | S. cerevisiae deletion strains, locus YIL073C, strain SPO22, stronger effect = lower value 0.902 | S. cerevisiae deletion strains, locus YIL125W, strain kgd1, stronger effect = lower value 1 | S. cerevisiae deletion strains, locus YIR030C, strain dcg1, stronger effect = lower value 0.974 | S. cerevisiae deletion strains, locus YJL134W, strain LCB3, stronger effect = lower value 0.977 | S. cerevisiae deletion strains, locus YJL168C, strain set2, stronger effect = lower value 0.977 | S. cerevisiae deletion strains, locus YJL187C, strain SWE1 (second series), stronger effect = lower value 0.96 | S. cerevisiae deletion strains, locus YJR043C, strain POL32, stronger effect = lower value 1.02 | S. cerevisiae deletion strains, locus YJR066W, strain TOR1, stronger effect = lower value 0.857 | S. cerevisiae deletion strains, locus YKL009W, strain mrt4, stronger effect = lower value 0.958 | S. cerevisiae deletion strains, locus YKL068W, stronger effect = lower value 0.971 | S. cerevisiae deletion strains, locus YKL085W, strain MDH1 (second series), stronger effect = lower value 0.966 | S. cerevisiae deletion strains, locus YKL085W, strain MDH1, stronger effect = lower value 0.966 | S. cerevisiae deletion strains, locus YKL190W, strain CNB1, stronger effect = lower value 0.958 | S. cerevisiae deletion strains, locus YKR001C, strain vps1, stronger effect = lower value 1.01 | S. cerevisiae deletion strains, locus YLR058C, strain SHM2, stronger effect = lower value 0.944 | S. cerevisiae deletion strains, locus YLR102C, strain apc9, stronger effect = lower value 0.985 | S. cerevisiae deletion strains, locus YLR113W, strain HOG1, stronger effect = lower value 0.859 | S. cerevisiae deletion strains, locus YLR268W, strain sec22, stronger effect = lower value 1.01 | S. cerevisiae deletion strains, locus YLR330W, strain CHS5, stronger effect = lower value 0.984 | S. cerevisiae deletion strains, locus YLR342W, strain FKS1 (second series), stronger effect = lower value 0.859 | S. cerevisiae deletion strains, locus YLR371W, strain rom2, stronger effect = lower value 0.992 | S. cerevisiae deletion strains, locus YML016C, strain PPZ1, stronger effect = lower value 0.966 | S. cerevisiae deletion strains, locus YML032C, strain rad52, stronger effect = lower value 0.949 | S. cerevisiae deletion strains, locus YML124C, strain tub3, stronger effect = lower value 0.979 | S. cerevisiae deletion strains, locus YMR078C, strain ctf18, stronger effect = lower value 0.974 | S. cerevisiae deletion strains, locus YMR223W, strain ubp8, stronger effect = lower value 0.923 | S. cerevisiae deletion strains, locus YNL067W, strain RPL9B, stronger effect = lower value 0.972 | S. cerevisiae deletion strains, locus YNL153C, strain GIM3, stronger effect = lower value 0.967 | S. cerevisiae deletion strains, locus YNL183C, strain NPR1, stronger effect = lower value 0.894 | S. cerevisiae deletion strains, locus YNL233W, strain BNI4, stronger effect = lower value 0.987 | S. cerevisiae deletion strains, locus YNL250W, strain rad50, stronger effect = lower value 0.963 | S. cerevisiae deletion strains, locus YNL271C, strain bni1, stronger effect = lower value 0.963 | S. cerevisiae deletion strains, locus YNL298W, strain CLA4, stronger effect = lower value 0.995 | S. cerevisiae deletion strains, locus YNL307C, strain MCK1, stronger effect = lower value 0.945 | S. cerevisiae deletion strains, locus YNR052C, strain pop2, stronger effect = lower value 0.95 | S. cerevisiae deletion strains, locus YOL006C, strain TOP1, stronger effect = lower value 0.937 | S. cerevisiae deletion strains, locus YOL012C, strain htz1 1.21 | S. cerevisiae deletion strains, locus YOL147C, strain pex11, stronger effect = lower value 0.987 | S. cerevisiae deletion strains, locus YOR061W, strain CKA2, stronger effect = lower value 0.921 | S. cerevisiae deletion strains, locus YOR069W, strain VPS5, stronger effect = lower value 0.972 | S. cerevisiae deletion strains, locus YOR136W, strain idh2, stronger effect = lower value 0.999 | S. cerevisiae deletion strains, locus YOR144C, strain elg1, stronger effect = lower value 0.982 | S. cerevisiae deletion strains, locus YOR316C, strain cot1, stronger effect = lower value 0.979 | S. cerevisiae deletion strains, locus YPL241C, strain CIN2, stronger effect = lower value 0.967 | S. cerevisiae deletion strains, locus YPR119W, strain clb2, stronger effect = lower value 0.977 | S. cerevisiae deletion strains, locus YPR141C, strain kar3, stronger effect = lower value 0.958 | S. cerevisiae deletion strains, locus YPR163C, strain tif3, stronger effect = lower value 0.976 | S. cerevisiae deletion strains, locus YPR167C, strain met16, stronger effect = lower value 0.98 | S. cerevisiae deletion strains, strain wtn01, stronger effect = lower value 1.06 | S. cerevisiae strains, strain wild type, stronger effect = lower value 0.962
active: S. cerevisiae deletion strains, locus YDR162C, strain NBP2, stronger effect = lower value 0.724 | S. cerevisiae deletion strains, locus YHR079C, strain IRE1, stronger effect = lower value 0.851 | S. cerevisiae deletion strains, locus YLR039C, strain RIC1, stronger effect = lower value 0.637 | S. cerevisiae deletion strains, locus YLR262C, strain YPT6, stronger effect = lower value 0.542 | S. cerevisiae deletion strains, locus YLR418C, strain cdc73, stronger effect = lower value 0.781 | S. cerevisiae deletion strains, locus YMR307W, strain GAS1, stronger effect = lower value 0.502 | S. cerevisiae deletion strains, locus YOR184W, strain ser1, stronger effect = lower value 0.801 | S. cerevisiae deletion strains, locus YOR231W, strain MKK1, stronger effect = lower value 0.859 | S. cerevisiae deletion strains, locus YPL256C, strain CLN2, stronger effect = lower value 0.824
0.996 (inactive) and 0.843 (active): S. cerevisiae deletion strains, locus YHR030C, strain SLT2, stronger effect = lower value
0.782 (active) and 0.89 (inactive): S. cerevisiae deletion strains, locus YJL095W, strain BCK1, stronger effect = lower value
